Gli-Sufu antag = antagonists of Gli-Sufu signaling; Sufu-KO-LIGHT fibroblasts, Gli luciferase reporter luminescence; AID 588413; inhibition, % at 5 µM; 0.74% of 340,000 active;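 active means inhibition above about 55%, limit read from the data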;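 further: 0% = DMSO-treated cells and 100% = wells with medium but no cells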
GRIN3A LBD mod = NR3A (human) ligand-binding domain modulation; 2.5% of 340,000 active; Tm shift relative to glycine control, % at 25 µM; NR3A LBD differential scanning fluorimetry, Tm shift; 0% = protein alone, 100% = glycine-bound protein;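 active means melting temperature shift of at least 10% of the positive control shift, at one fixed dose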
MPTP block = inhibitors of mitochondrial permeability transition pore; inhibition, % at 10 µM; AID 602449; isolated mouse mitochondria, Ca2+ swelling absorbance, 30 min; 1.4% of 360,000 active;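 active means inhibition of 50% or more, scaled per plate between neutral and stimulator controls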;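 further: 0% = DMSO wells given calcium and 100% = 1 mM EGTA wells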
Beta cell apopt = beta cell apoptosis inhibition; INS-1E cytokine-induced death, ATP luminescence, 48 h; percent of positive-control rescue, neutral wells zero; protection from apoptosis, % (concentration not given with the values); 0.8% of 300,000 active; AID 435005;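 active means Every replicate reaches about 75%, or at least half do and their mean reaches it too, limit read from the data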;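 further: 0% = cytokine-treated negative control wells and 100% = positive control rescue; higher means more ATP so stronger rescue from cytokine killing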
CSC inhib = cancer stem cell inhibition; cancer stem cell-like cells viability, luminescence; inhibition, % at 7.5 µM; 1.1% of 300,000 active; in the data active means inhibition above about 75%; tested in HMLE shEcad cells
Mdm2 MdmX PPI = disrupts the human Mdm2-MdmX interaction; O15151+Q00987; SaOS-2 split-luciferase Mdm2/MdmX complementation, luminescence; inhibition, % at 8 µM; 3% of 330,000 active; AID 485346;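 active means inhibition of at least 50% at 8 µM in the primary screen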
Target sequence (O15151 whole entry, looked up): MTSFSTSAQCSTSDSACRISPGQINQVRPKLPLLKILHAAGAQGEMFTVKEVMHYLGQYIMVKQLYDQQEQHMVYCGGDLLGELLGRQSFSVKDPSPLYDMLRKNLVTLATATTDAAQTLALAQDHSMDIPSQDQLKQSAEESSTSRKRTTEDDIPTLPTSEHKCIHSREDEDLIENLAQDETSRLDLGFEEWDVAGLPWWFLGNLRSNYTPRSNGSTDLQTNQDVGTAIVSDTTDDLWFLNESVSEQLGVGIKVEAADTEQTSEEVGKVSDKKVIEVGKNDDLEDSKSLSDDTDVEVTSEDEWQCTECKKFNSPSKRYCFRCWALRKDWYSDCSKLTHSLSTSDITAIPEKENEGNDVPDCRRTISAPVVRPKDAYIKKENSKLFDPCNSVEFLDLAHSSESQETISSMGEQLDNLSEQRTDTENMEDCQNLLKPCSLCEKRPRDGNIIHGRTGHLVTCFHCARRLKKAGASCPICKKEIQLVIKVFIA
Target sequence (Q00987 whole entry, looked up): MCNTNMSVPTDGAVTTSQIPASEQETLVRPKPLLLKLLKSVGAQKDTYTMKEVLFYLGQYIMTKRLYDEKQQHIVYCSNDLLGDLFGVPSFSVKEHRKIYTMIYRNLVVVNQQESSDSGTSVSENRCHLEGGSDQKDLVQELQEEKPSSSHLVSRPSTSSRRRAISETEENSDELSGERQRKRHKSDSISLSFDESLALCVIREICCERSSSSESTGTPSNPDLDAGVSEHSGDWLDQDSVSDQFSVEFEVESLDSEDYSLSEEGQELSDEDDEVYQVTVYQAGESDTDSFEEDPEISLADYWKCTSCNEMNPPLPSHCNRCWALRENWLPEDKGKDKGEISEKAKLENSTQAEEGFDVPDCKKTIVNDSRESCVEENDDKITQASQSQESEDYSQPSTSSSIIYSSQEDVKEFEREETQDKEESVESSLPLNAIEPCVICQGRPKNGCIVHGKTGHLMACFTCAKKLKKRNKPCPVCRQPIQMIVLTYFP
The depositor's hits bear a star; . = no result shown. Compounds with a hit are over-represented: about 6.6% of the library has one in this group of screens.

SMILES	Gli-Sufu antag	GRIN3A LBD mod	MPTP block	Beta cell apopt	CSC inhib	Mdm2 MdmX PPI
c1cc2cc(-c3c(-c4ccc5c(c4)OCO5)noc3-c3ccsc3)ccc2[nH]1	2.8	-4.3	1.5	14.5	120.8*	-0.6
O=C(Cc1nnc(NC(=O)Nc2ccc(Cl)cc2)s1)NCc1ccccc1	-3.1	16.0*	-1.0	-7.2	-1.9	-14.9
Cc1ccc(S(=O)(=O)NCCc2c[nH]c3ccccc23)cc1	1.8	22.9*	2.3	-3.5	-0.1	18.7
CCCN(CCC)CCNC(=O)c1cc2c(-c3ccc(Cl)cc3)nn(C)c2s1	12.5	-1.2	-1.0	52.9	102.4*	23.9
O=C(Nc1nc(-c2cc(F)ccc2F)cs1)c1ccccn1	-11.5	-1.6	0.6	11.2	42.7	41.7
Cc1ccc(C(=O)NCC(=O)N2CCCN(C)CC2)cc1C	-11.0	1.1	-2.4	-8.4	-20.9	7.8
Oc1ccccc1/C=N/Nc1ccccc1	1.2	12.7*	32.2	2.8	68.7	-28.6
COc1ccccc1CCC(=O)Nc1ncc(C)s1	-0.4	-0.3	0.4	-0.3	12.5	-18.2
COCCNC(=O)CCc1c(C)nc2nc(-c3cc(OC)cc(OC)c3)nn2c1C	2.5	-2.7	-0.2	0.2	-0.4	3.5
COc1ccc(CNC(=O)CN2C(=O)COc3ccc(S(=O)(=O)N4CCCCC4)cc32)cc1	17.1	-3.2	-0.5	-3.7	-8.4	-1.1
Cc1ccc(-c2nnc3ccc(SCC(=O)N4CCCc5ccccc54)nn23)cc1	16.1	18.4*	3.7	4.1	-22.9	36.2
CN(C)C/C=C(/c1ccc(Br)cc1)c1cccnc1	4.9	1.3	-3.0	.	-9.2	-10.6
O=C(COc1ccc(Br)cc1Br)NNC(=O)c1cccs1	0.3	-0.4	0.2	-3.0	-6.6	-29.1
Cc1ccc2ccc(C(Nc3ccccc3)c3ccccc3)c(O)c2n1 (stereo unspecified)	.	.	4.9	.	.	.
O=S(=O)(NCC(O)c1ccccc1)c1cc(Cl)sc1Cl (stereo unspecified)	-12.2	4.3	1.7	-7.8	-0.8	13.9
COC(=O)[C@@H]1C[C@@]2(O)[C@H](O)[C@H](O)[C@H](O)C[C@H]2N1Cc1cc(F)ccc1F	-3.8	11.4*	-1.4	-14.1	-9.2	1.8
O=C1NCC(COc2ccc(Cl)cc2)O1 (stereo unspecified)	22.1	0.1	-1.3	-7.7	-15.2	16.7
O=C(CCCN1C(=O)c2cccnc2C1=O)Nc1ccc(F)cc1Cl	-1.1	-1.0	0.0	-6.2	-9.3	-14.9
c1ccc(CSc2ncccn2)cc1	-5.4	-8.6	-0.1	-2.0	-2.5	-11.3
C=CCNC(=O)C1CC2Cn3c(nc4cc5ccccc5cc43)C2N1C (stereo unspecified)	-20.4	11.5*	-0.4	-8.1	-11.6	-3.7
NC(=S)N/N=C/c1cccc(/C=N/NC(N)=S)c1	-3.6	-0.1	0.6	3.6	-2.1	9.8
COc1ccc(C(=O)NC(=S)Nc2ccc(N3CCN(C(C)=O)CC3)cc2)cc1[N+](=O)[O-]	7.0	-1.2	5.3	-3.3	-7.0	17.7
COc1ccc(NS(=O)(=O)c2ccc3nc(COc4cccc5ccccc45)[nH]c3c2)cc1	5.1	17.1*	3.0	32.0	80.1*	32.8
Cc1ccccc1NC(=O)c1cccc(NC(=O)c2ccco2)c1	35.4	0.7	3.1	.	5.9	9.7
CCCc1cc(C(=O)Nc2cccc(Cl)c2)no1	-11.2	12.8*	0.5	-3.6	.	-130.1
SMILES	Gli-Sufu antag	GRIN3A LBD mod	MPTP block	Beta cell apopt	CSC inhib	Mdm2 MdmX PPI
Cc1ccccc1C(=O)N1CCN(c2ccc(NC(=O)c3cccnc3)cc2)CC1	-4.2	-0.9	1.0	74.8*	-3.0	16.8
CCCC(=O)N1CCC1(C)C(=O)Nc1cc(OC)ccc1OC (stereo unspecified)	.	.	-0.3	.	.	.
CCc1ccc(NC(=O)COC(=O)CC2CCCC2)cc1	8.7	0.5	-0.7	2.5	-19.3	-16.8
O=C(NC(=S)N1CC=CCC1)c1ccccc1	.	.	-0.1	.	.	.
CN(Cc1ccc(F)cc1)C(=O)c1ccc(NS(=O)(=O)c2ccccc2)cc1	4.5	12.8*	-1.7	-0.2	0.0	4.2
CNC(=S)N(Cc1ccc(OC)cc1)C1CC(=O)N(c2ccc(Cl)cc2)C1=O (stereo unspecified)	19.5	32.3*	1.2	8.3	15.3	-5.7
CCOc1ccc2nc3ccc4[nH]onc4c3c2c1	-17.7	30.8*	42.1	7.9	56.0	38.9
Cc1cccc(-[n+]2c(C)cc(C)c3c(=O)[nH]c(=O)[nH]c32)c1	-1.1	11.5*	-0.9	-4.7	7.9	-15.9
COc1ccc(NC(=O)CSc2ccccn2)cc1OC	-3.5	-1.9	25.3	-1.9	-9.4	-3.9
COc1ccc(/C=C2/CCc3ccccc3C2=O)cc1OC	1.7	10.1*	3.0	0.3	-10.8	-18.4
COc1ccc(-c2sc3cc(OC)c(OC)cc3c2C#CC2(O)CCCCC2)cc1	28.7	2.1	1.2	1.5	125.1*	33.9
COc1cccc(NC(=O)c2sc3ncn(CC(=O)N4CCN(c5ccccn5)CC4)c(=O)c3c2C)c1	-5.2	-5.2	1.1	-1.8	-7.3	0.9
C[C@H]1CN([C@@H](C)CO)C(=O)c2cc(NC(=O)Nc3cccc4ccccc34)ccc2O[C@@H]1CN(C)Cc1ccc(-c2ccccc2)cc1	-7.5	10.8*	1.6	17.3	30.0	20.6
COCCNC(=O)CCCC(=O)NCCOC	3.1	-4.1	-0.1	-1.9	-5.1	21.7
CCc1ccc2c(c1)/C(=N/N(C)C(=S)NC)C(=O)N2	8.5	13.1*	1.6	-17.4	-6.2	-18.1
Oc1cccc(Nc2nc(-c3ccccc3)nc3ccccc23)c1	37.8	27.7*	2.7	-2.0	72.0	23.9
O=C(Nc1cccnc1)c1noc2c1CCCC2	-34.5	11.1*	-0.6	.	.	-54.9
O=C(COC(=O)C12CC3CC(CC(Cl)(C3)C1)C2)Nc1ccc2[nH]c(=O)[nH]c2c1	-8.2	0.4	1.2	-2.0	-13.8	-7.7
COCCNC(=S)N/N=C(\C)c1ccc(O)cc1	5.8	-6.0	0.0	.	.	-3.8
O=C(c1ccc([N+](=O)[O-])s1)N1CCN(c2cccc(Cl)c2)CC1	34.2	6.9	3.0	91.9*	37.2	-9.9
OC(Cc1cccc(C=NN2CCOCC2)n1)(C(F)(F)F)C(F)(F)F	.	.	0.2	.	.	.
COC(=O)c1ccc(OC)c(Cn2c(=O)n(C)c(=O)c3ccccc32)c1	-2.8	-5.1	0.1	.	-4.5	17.9

Source: PubChem
